Sampled rows, rich in hits. Any-hit rate of the full collection: about 6.7%.
T cruzi growth-1: blocks T. cruzi growth in NIH3T3 culture. T. cruzi beta-gal in NIH3T3, GalScreen luminescence, 90 h. inhibition, % at 8.34 µM. actives 5.9% (n = 77,000);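 active = mean inhibition above about 93%, with at least 55% of replicates each passing it, limit read from the data, passing the limit was not always enough; inconclusive = only one of those two conditions holds; inactive = neither condition holds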
Pf Dd2 inh: blocks growth of Plasmodium falciparum Dd2 parasites. P. falciparum Dd2 growth, SYBR Green, 72 h; stronger effect = lower value. activity change, % at 10 µM. actives 2.3% (n = 94,000). AID 1159554; in the data active = activity change below about -80%; inconclusive = no clear call, values can overlap the other calls
C diff HTS: inhibitors of Clostridium difficile growth. Clostridium difficile clinical isolate growth, OD600, 24 h; stronger effect = lower value. growth activity, negative = inhibition, % at 16 µg/mL (by protocol). actives 0.25% (n = 86,000). AID 1259249;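 active = mean growth activity at or below -80% and every replicate also at or below -80%; inconclusive = mean at or below -80% but some replicate above -80%; inactive = mean growth activity above -80%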;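 also: 0% = DMSO wells and -100% = levofloxacin 16 µg/mL wells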
T cruzi growth-2: Trypanosoma cruzi proliferation inhibition; shares compounds with T cruzi growth-1; actives 72% (n = 5,600); inhibition, % at 8.35 µM; T. cruzi beta-gal in NIH3T3, GalScreen luminescence, 90 h;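 active = mean replicate inhibition above about 95% and at least 55% of replicates individually reaching it, limit read from the data; inconclusive = only one of the two criteria is met; inactive = neither criterion is met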
T cruzi growth-3: blocks T. cruzi growth in NIH3T3 host cells; shares compounds with T cruzi growth-1; T. cruzi beta-gal in NIH3T3, GalScreen luminescence, 90 h; inhibition, % at 2.09 µM; actives 21% (n = 5,600); AID 651740;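 active = mean inhibition above about 95%, with at least 55% of replicates also reaching it, limit read from the data; inconclusive = meets just one of the two conditions; inactive = meets neither condition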;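 also: plate controls were neutral control median for no effect and positive control median for full effect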
3T3 cytotox: NIH/3T3 (mouse) viability loss. shares compounds with T cruzi growth-1. NIH/3T3 viability, CellTiter-Glo ATP luminescence, 90 h. cytotoxicity (signal decrease), % at 8.35 µM. actives 14% (n = 5,600);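 active = mean signal decrease across replicates above about 35% based on untreated-well scatter, with enough replicates individually passing, limit read from the data; inconclusive = no rule stated though some were filed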;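 also: 0% = median of neutral control wells and 100% = median of positive control wells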
NIH3T3 tox 2: cytotoxicity in mouse NIH/3T3 fibroblasts | shares compounds with T cruzi growth-1 | NIH/3T3 viability, CellTiter-Glo ATP luminescence, 90 h | inhibition, % at 24.9 µM | actives 56% (n = 5,600);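 active = mean loss of cell viability signal at or above a set limit, and enough replicates individually reaching it; inconclusive = meets only the mean limit or only the replicate share; inactive = meets neither condition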;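 also: 0% = median of neutral control wells and 100% = median of positive control wells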
* hit, by the source's call.

What do the screens show for `COc1ccc(CN(C)C[C@H]2OCCCC[C@H](C)Oc3ccc(NC(=O)C4CCCCC4)cc3C(=O)N([C@@H](C)CO)C[C@H]2C)cc1`?
T cruzi growth-1: 102*; Pf Dd2 inh: -48; C diff HTS: 2; T cruzi growth-2: inconclusive; T cruzi growth-3: 71; 3T3 cytotox: -2; NIH3T3 tox 2: 27*

How did C[C@@H](O)C#Cc1ccc([C@H]2[C@H]3CN(S(=O)(=O)c4ccccc4)CCCCN3[C@H]2CO)cc1 do in these assays?
T cruzi growth-1: 73; Pf Dd2 inh: inconclusive; C diff HTS: -6

What do the screens show for `CCC(=O)Nc1ccc2c(c1)C(=O)N(C)[C@H]1CC[C@H](CC(=O)Nc3ccc(C(C)C)cc3)O[C@@H]1CO2`?
T cruzi growth-1: 40; Pf Dd2 inh: 4; C diff HTS: -5

What do the screens show for `C[C@@H]1CN([C@@H](C)CO)C(=O)c2cc(NC(=O)C3CCCCC3)ccc2O[C@@H](C)CCCCO[C@H]1CN(C)Cc1ccc(C(F)(F)F)cc1`?
T cruzi growth-1: inconclusive; Pf Dd2 inh: -56; C diff HTS: 17; T cruzi growth-2: 89; T cruzi growth-3: 116*; 3T3 cytotox: 26; NIH3T3 tox 2: 7

How did C[C@@H]1CCCCO[C@H](CN(C)C(=O)Nc2ccc(C(F)(F)F)cc2)[C@H](C)CN([C@@H](C)CO)C(=O)c2cc(NC(=O)CCC(F)(F)F)ccc2O1 do in these assays?
T cruzi growth-1: 101; Pf Dd2 inh: -67; C diff HTS: 4

How did CCS(=O)(=O)N1CCCCN2[C@H](CO)[C@H](c3ccc(C#Cc4ccccc4OC)cc3)[C@H]2C1 do in these assays?
T cruzi growth-1: -1; Pf Dd2 inh: -22; C diff HTS: 14

Results for N#C[C@@H]1[C@@H](c2ccc(C#Cc3cccc(F)c3)cc2)[C@H](CO)N1C(=O)C1CC1 ?
T cruzi growth-1: 93; Pf Dd2 inh: -34; C diff HTS: 3

What do the screens show for `C[C@@H]1CN([C@@H](C)CO)C(=O)c2cccc(NC(=O)Nc3ccc(F)cc3)c2O[C@@H]1CN(C)Cc1ccc(Oc2ccccc2)cc1`?
T cruzi growth-1: 111; Pf Dd2 inh: -36

What do the screens show for `Cc1ccc(-c2cnc3c(c2)C(=O)N([C@@H](C)CO)C[C@H](C)[C@H](CN(C)Cc2ccccc2F)O3)cc1`?
T cruzi growth-1: 100*; Pf Dd2 inh: -30; C diff HTS: 4; T cruzi growth-2: 107*; T cruzi growth-3: 32; 3T3 cytotox: 9; NIH3T3 tox 2: 44*

Results for C[C@@H](O)C#Cc1ccc2c(c1)O[C@@H](CN(C)C(=O)Nc1ccccc1)[C@@H](C)CN([C@@H](C)CO)S2(=O)=O ?
T cruzi growth-1: 71; Pf Dd2 inh: -25; C diff HTS: 1

How did OC[C@@H]1Nc2ccc(C#Cc3ccc(F)cc3)cc2[C@H]2[C@@H]1CCN2Cc1ccc2c(c1)OCO2 do in these assays?
T cruzi growth-1: 142*; Pf Dd2 inh: -71; C diff HTS: -3; T cruzi growth-2: 109*; T cruzi growth-3: 108*; 3T3 cytotox: 41*; NIH3T3 tox 2: 104*

What do the screens show for `C[C@@H]1CCCCO[C@H](CN(C)Cc2ccc3c(c2)OCO3)[C@@H](C)CN([C@H](C)CO)C(=O)c2cc(NC(=O)Nc3ccc(F)cc3)ccc2O1`?
T cruzi growth-1: 98*; Pf Dd2 inh: -60; C diff HTS: 2; T cruzi growth-2: 112*; T cruzi growth-3: -2; 3T3 cytotox: -5; NIH3T3 tox 2: 9

How did C[C@@H]1CN([C@@H](C)CO)C(=O)c2ccccc2-c2ccccc2CO[C@@H]1CN(C)S(=O)(=O)c1ccc(F)cc1 do in these assays?
T cruzi growth-1: 16; Pf Dd2 inh: 19

What do the screens show for `Cc1noc(C)c1NC(=O)Nc1ccc2c(c1)CC(=O)N([C@H](C)CO)C[C@@H](C)[C@H](CN(C)C(=O)Nc1c(C)noc1C)O2`?
T cruzi growth-1: 16; Pf Dd2 inh: 30; C diff HTS: -8

What do the screens show for `C[C@H](CO)N1C[C@H](C)[C@H](CN(C)S(=O)(=O)c2ccc(F)cc2)Oc2ccc(NC(=O)CCC(F)(F)F)cc2CC1=O`?
T cruzi growth-1: 22; Pf Dd2 inh: -19; C diff HTS: -10

Results for CO[C@H]1CN(C)C(=O)c2ccc(NC(=O)c3nc4ccccc4s3)cc2OC[C@H](C)N(Cc2cccnc2)C[C@H]1C ?
T cruzi growth-1: 90; Pf Dd2 inh: -49; C diff HTS: -9

Results for C[C@@H]1CN([C@H](C)CO)S(=O)(=O)c2ccc(Br)cc2O[C@@H]1CN(C)Cc1cccnc1 ?
Pf Dd2 inh: 12; C diff HTS: 3

How did Cc1noc(C)c1NC(=O)Nc1ccc2c(c1)C(=O)N([C@H](C)CO)C[C@H](C)[C@H](CN(C)S(=O)(=O)c1ccc(Cl)cc1)OCCCC[C@H](C)O2 do in these assays?
T cruzi growth-1: inconclusive; Pf Dd2 inh: -67; C diff HTS: -24; T cruzi growth-2: 55; T cruzi growth-3: -43; 3T3 cytotox: -21; NIH3T3 tox 2: -30

How did C[C@@H]1CN([C@@H](C)CO)C(=O)c2cc(NS(=O)(=O)c3cn(C)cn3)ccc2O[C@@H](C)CCCCO[C@H]1CN(C)S(=O)(=O)c1ccc(F)cc1 do in these assays?
Pf Dd2 inh: -17; C diff HTS: 3

Results for C[C@@H]1CN([C@@H](C)CO)S(=O)(=O)c2ccc(C3=CCCCC3)cc2O[C@H]1CN(C)Cc1ccccc1F ?
Pf Dd2 inh: -57; C diff HTS: 6

Results for C[C@@H]1CN([C@@H](C)CO)C(=O)c2cc(N(C)C)ccc2O[C@@H](C)CCCCO[C@H]1CN(C)Cc1ccc(C(F)(F)F)cc1 ?
T cruzi growth-1: 119*; Pf Dd2 inh: -48; C diff HTS: 28; T cruzi growth-2: 110*; T cruzi growth-3: 108*; 3T3 cytotox: 4; NIH3T3 tox 2: 87*

Results for C[C@H]1CCCCO[C@@H](CN(C)C(=O)C2CCCCC2)[C@@H](C)CN([C@@H](C)CO)C(=O)c2cc(NC(=O)Nc3ccc(C(F)(F)F)cc3)ccc2O1 ?
T cruzi growth-1: 120*; Pf Dd2 inh: -89*; C diff HTS: 1; T cruzi growth-2: 96*; T cruzi growth-3: 115*; 3T3 cytotox: -13; NIH3T3 tox 2: 7

What do the screens show for `O=C(C[C@@H]1C[C@@H]2c3cc(NS(=O)(=O)c4ccc(F)cc4)ccc3O[C@@H]2[C@@H](CO)O1)NCc1ccc(Oc2ccccc2)cc1`?
T cruzi growth-1: 18; Pf Dd2 inh: -63

How did CC(C)CC#Cc1cnc2c(c1)C(=O)N([C@@H](C)CO)C[C@H](C)[C@H](CN(C)C(=O)Nc1ccccc1F)O2 do in these assays?
Pf Dd2 inh: -22; C diff HTS: -4

How did O=C(C[C@H]1C[C@@H]2c3cc(NC(=O)NC4CCCCC4)ccc3O[C@@H]2[C@H](CO)O1)NCc1ccccn1 do in these assays?
Pf Dd2 inh: 6; C diff HTS: 1

How did COc1ccccc1S(=O)(=O)N[C@@H]1CC[C@H](CCNC(=O)C2CCCCC2)O[C@H]1CO do in these assays?
T cruzi growth-1: 41; Pf Dd2 inh: 1; C diff HTS: 5

Results for CN1C(=O)c2cc(NC(=O)Cc3cccs3)ccc2OC[C@H]2O[C@@H](CC(=O)N[C@@H]3CCN(Cc4ccccc4)C3)CC[C@H]21 ?
T cruzi growth-1: 90; C diff HTS: -6

Source: PubChem BioAssay
